The record followed here is PubChem BioAssay (NCI).

SMILES strings stand for the structures. The panel holds about 83,000 compounds, 20% with a hit somewhere; the sample as a whole holds those more often.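 Treatment: one concentration, 48 hours, 96-well format. Scoring: percent growth, with anything below 10 considered active.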 Values without a mark were called inactive. Activity calls are given as the source filed them.

The first test relates to NCI-H23 lung. Kind of test: NCI-60 one-dose screen, 48 h (100 = growth as untreated, 0 = no growth, -100 = all killed). Conditions: 10 µM unless noted.
Take `COc1c(O)cc2c(c1CC=C(C)C)OC(=O)c1c(cc(O)c(CC=C(C)C)c1O)O2`: the growth is -8.77% (active).
In the case of `Fc1ccc(-c2nn3c(-c4cc(C(F)(F)F)cc(C(F)(F)F)c4)nnc3s2)cc1`, the growth is 45.5%.
`COc1ccc2c(c1)c(CC(=O)[Se]C)c(C)n2C(=O)c1ccc(Cl)cc1`: the growth is 5.36% (active).

Another test concerns NCI-H226 lung. The test is described as above. The conditions noted are these: 10 µM unless noted.
On to `Oc1c(N=Nc2nn[nH]n2)ccc2ccccc12`, for which the growth is 81.4%.
As to `CCN1CCN(c2nc(NNC(=O)Cc3ccccc3)nc(N3CCN(C(c4ccccc4)c4ccccc4)CC3)n2)CC1`, the growth is 95%.
For the compound `COc1cc(-c2nnc(-c3nc(-c4cc(OC)c(OC)c(OC)c4)n4ccccc34)o2)ccc1N`, the growth is 83%.
On the same count and under the same terms, the figure for `CCOc1cc(/C=C/C(=O)CC(=O)/C=C/c2ccc(OC(=O)CNCCN(CC)CC)c(OCC)c2)ccc1OC(=O)CNCCN(CC)CC` is -41.3% (active); for `Nc1ccc2c(c1Br)Cc1ccccc1-2` it is 104%.
Consider `CCOC(=O)C1=CCC(n2cc(C)c(=O)[nH]c2=O)O1` (configuration not stated), for which the growth was 89.5%.
Same read-out and setting: the figure for `CCCCCN(CCCCC)CCCNc1c2c(nc3ccc(Cl)cc13)CCCC2` is 50.8%; for `COc1ccc(-c2nnc3c4[nH]cnc4ncn23)c(OC)c1` it is 43.5%; for `O=C(Nc1nn2c(-c3cc(C(F)(F)F)cc(C(F)(F)F)c3)nnc2s1)C1CCCC1` it is 9.1% (active).
Turning to `COc1ccc(N2CCN(CC(=O)N3CCN(c4nnc(-c5ccc(Cl)cc5)c(-c5ccc(Cl)cc5)n4)CC3)CC2)cc1`, the growth is 57.9%.
Take `O=C(O)c1ccc2cccnc2c1O`: the growth is 6.97% (active).
As for `COC(=O)[C@H]1[C@H]2C[C@@H]3c4[nH]c5cc(OC)ccc5c4CCN3C[C@H]2C[C@@H](OC(=O)/C=C/c2cc(OC)c(OC)c(OC)c2)[C@@H]1OC`, the growth is 101%.
Turning to `COc1ccc2nc(-c3ccc(Cl)cc3)cc(-c3nnc(SCC(=O)Nc4ccc(C(C)=O)cc4)n3-c3ccccc3)c2c1`, the growth was 99.1%.
For `COc1cc(/C=C/C(=O)C(C(=O)/C=C/c2ccc(OC(=O)CCNC34CC5CC(CC(C5)C3)C4)c(OC)c2)C(=O)CCNC23CC4CC(CC(C4)C2)C3)ccc1OC(=O)CCNC12CC3CC(CC(C3)C1)C2` (configuration not stated), the growth is 31.4%.
As to `N#Cc1ccccc1C#Cc1ccccc1C#Cc1ccc(OCCCCCCOc2ccc(C#Cc3ccccc3C#Cc3ccccc3C#N)cc2)cc1`, the growth is 102%.
Consider `O=CNc1ccc2c(c1)Cc1cc([N+](=O)[O-])ccc1-2`, for which the growth was 66.5%.
As for `N#CC(C#N)C(C#N)C#N`, the growth was 99.9%.
Still for that read-out and setting: then `N/C(=N\c1nc2ccccc2s1)NC(=O)Nc1ccccc1Cl`, with 35.3%.
Take `O=c1c2c(=NCCCN3CCCC3)cc3c(=O)n(CCCN4CCCC4)c(=O)c4c(NCCCN5CCCC5)cc(c(O)n1CCCN1CCCC1)c2c4-3`: the growth was -26.3% (active).
Take `C/C(=C\CCc1ccsc1)CC/C=C(\C)CCCN1CCSCC1`: the growth was 91.3%.
Consider `COc1ccc(CC(=O)Nc2nn3c(-c4cc(C(F)(F)F)cc(C(F)(F)F)c4)nnc3s2)cc1`, for which the growth is 62.8%.
For the compound `CCCCCCCCCCNCCSS(=O)(=O)O`, the growth was 102%.
Turning to `O=C(Nc1ccccc1)c1cc(-n2cnc([N+](=O)[O-])c2)cc(-n2cnc([N+](=O)[O-])c2)n1`, the growth is 86.2%.
Regarding `O=C1/C(=C/c2ccc(F)cc2)Cc2ccccc21`, the growth was 94.2%.
Turning to `CCN(CC)c1ccc(N=C2C=CC(=O)C=C2NC(C)=O)cc1`, the growth is 93.7%.
In the case of `C[C@H](C(=O)N[C@@H](Cc1ccc(-c2ccccc2)cc1)C(=O)NC1CC(C)(C)N(C)C(C)(C)C1)c1ccc(-c2ccccc2)c(F)c1`, the growth was -49.1% (active).
In the case of `CSc1nc2nc3c(nc2c(=O)n1C)C(=O)c1ccccc1C3=O`, the growth is -55.6% (active).
Take `O=C(C(=O)c1cc(Br)ccc1O)c1cc(Br)ccc1O`: the growth is 90.9%.
Consider `O=C1CSC(c2ccccc2O)N1c1nnc(Cn2ccnc2)o1` (configuration not stated), for which the growth is 91.4%.
Regarding `COc1cccc(N2CCN(CC(=O)N3CCN(c4nnc(-c5ccc(Cl)cc5)c(-c5ccc(Cl)cc5)n4)CC3)CC2)c1`, the growth was 74.7%.
`NC(=O)NS(=O)(=O)c1ccc(N2N=C(C(F)(F)F)CC2c2cc(C(F)(F)F)cc(C(F)(F)F)c2)cc1` (configuration not stated): the growth was 101%.
On the same count and under the same terms, the figure for `CC(=O)N1N=C(c2ccc(C(F)(F)F)cc2)CC1c1ccc2c(c1)OCO2` (configuration not stated) is 96.5%; for `CCOc1cc(/C=C/C(=O)C(C(=O)/C=C/c2ccc(OC(=O)CNc3nnc(C)s3)c(OCC)c2)C(=O)CNc2nnc(C)s2)ccc1OC(=O)CNc1nnc(C)s1` it is -14.8% (active).
The same measure, in the same setting: then `CC(C)N(Cc1ccccc1)c1c(S)ssc1=S`, with 14.2%.
Turning to `Nc1ccccc1-c1ccn[nH]1`, the growth is 86.8%.
Take `FC(F)(F)c1cc(-c2nnc3n2N=C(N2CCCC2)CS3)cc(C(F)(F)F)c1`: the growth is 58.4%.
In the case of `COc1c(O)cc2c(c1CC=C(C)C)OC(=O)c1c(cc(O)c(CC=C(C)C)c1O)O2`, the growth was 88.1%.
Consider `Fc1ccc(-c2nn3c(-c4cc(C(F)(F)F)cc(C(F)(F)F)c4)nnc3s2)cc1`, for which the growth is 6.11% (active).
With `COc1ccc2c(c1)c(CC(=O)[Se]C)c(C)n2C(=O)c1ccc(Cl)cc1`, the growth is -34% (active).
